Measurements reported in PubChem BioAssay AID485297 (National Center for Advancing Translational Sciences (NCATS), 2010).
The whole screen tested about 320,000 compounds, of which about 9,100 (2.8%) were called active. About 3% were inconclusive and are not listed. For the sample, actives were picked, then their nearest neighbours and some compounds at random. Unmarked numbers belong to inactive results. Calls follow the shape of the dose curve; as a rule, active = well fitted activation curve with a large enough effect; inconclusive = small, poorly fitted or top-dose-only effect; inactive = no such curve, though single readings can be large or run the other way.

Assay: qHTS Assay for Rab9 Promoter Activators; also: nearly all actives have a fitted effect of over 60% in size; as to activation, negative = inhibition: % of control where 0% means no effect
Settings: Huh7 Rab9 promoter-luciferase reporter, luminescence, 24 h; series mostly up to 9.22 µM; activation, negative = inhibition: at the top concentration
How it was run: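 Promoter activation is measured as luciferase luminescence in Huh7 cells stably transfected with a Rab9 promoter–luciferase construct, following 24 h compound exposure at 37 °C and 10 min reagent incubation at ambient temperature.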
Potency is read from the fitted curve at half-maximal effect.

SMILES | activation, negative = inhibition | Potency
CSc1nc2ccc(NC(=O)c3c(F)cccc3F)cc2s1 | – | 3.55 µM (active)
C[C@H](OC(=O)n1ccnc1)[C@@H]1O[C@@]2(C)CCC[C@@H]1O2 | 0.69% | –
Nc1ccc2nn(-c3ccc(Cl)cc3)nc2c1 | – | 0.224 µM (active)
Cc1cccc(OCCC(=O)Nc2ccccc2C(N)=O)c1 | 2.71% | –
COc1cc(OC)cc(C(=O)Nc2nnc(SCC(=O)NCC3CCCO3)s2)c1 (stereo not given) | 1.89% | –
N/C(=N\OC(=O)c1cc(-c2ccccc2)nc2ccccc12)c1ccncc1 | -0.274% | –
O=C1C=C(c2ccnc3cc(Cl)ccc23)C[C@@H](c2ccc3c(c2)OCO3)C1 | -5.37% | –
Cc1ccc(O)c(NC(=O)c2cc(-c3ccco3)on2)c1 | -7.16% | –
O=C(NCCc1c[nH]c2ccccc12)c1cc2ccccc2oc1=O | – | 3.98 µM (active)
O=C(O)c1ccccc1N=N/C(=N/Nc1cc(S(=O)(=O)O)ccc1O)c1ccccc1 | 10.6% | –
Cc1ccn2cc(C(=O)NC3CCN(Cc4ccccc4)CC3)nc2c1 | -8.26% | –
C=CCN(c1ccccc1C(=O)NCC(=O)OCC)S(=O)(=O)c1ccc(C)cc1 | -9.66% | –
Cc1nn(CC(=O)Nc2nc3ccccc3s2)c(C)c1[N+](=O)[O-] | -6.26% | –
NC(=O)c1sc2nc3c(c(-c4ccccc4)c2c1N)CCC3 | -1.61% | –
O=C(CNC(=O)OCc1ccccc1)NC1CCCCNC1=O (stereo not given) | -7.69% | –
CN(Cc1ccccc1)C(=O)CCc1ccccc1 | -9.9% | –
Brc1ccc(-c2csc(N/N=C/c3cccnc3)n2)cc1 | 9.43% | –
Cc1ccc(-c2cc(C(=O)N/N=C/C=C/c3ccco3)c3ccccc3n2)cc1C | 8.94% | –
CNS(=O)(=O)c1ccc(C(=O)NCC(=O)NCCc2ccc3c(c2)OCCO3)cc1 | -3.12% | –
Cc1ccc(S(=O)(=O)NCCC(=O)NCc2ccc(Cl)cc2)cc1C | -1.24% | –
Brc1ccc(CN2CC[C@H]3C=CCc4cccc(c43)C2)cc1 | -3.17% | –
O=C(Nc1ccc(Br)cn1)C1CCN(S(=O)(=O)c2cccs2)CC1 | -29.7% | –
Cc1ccc(C(=O)Nc2ccc3c(c2)OCO3)cc1S(=O)(=O)N1CCCCC1 | 22% | –
N#CC(=C1CCCC1)c1nc(-c2ccc(Cl)cc2)cs1 | – | 3.16 µM (active)

SMILES | activation, negative = inhibition | Potency
Cc1nc(/N=C(\N)NC(=O)NC2CCCCC2)nc2ccccc12 | -23.8% | –
O=C(Nc1nc2cc3c(cc2s1)OCCO3)c1cccc(S(=O)(=O)N2CCOCC2)c1 | 6.06% | –
Cc1ccc(-c2csc(NC(=O)C3=COCCO3)n2)cc1C | -1.89% | –
COc1cccc(C(=O)OCC(=O)c2[nH]c(C)c(C(C)=O)c2C)c1 | -7.27% | –
O=C(Nc1ccn(Cc2ccccc2)n1)c1n[nH]c([N+](=O)[O-])c1Cl | – | 0.355 µM (active)
COc1cc2ccccc2cc1C(=O)Nc1ccncc1 | 18.7% | –
O=C(CCS(=O)(=O)Cc1ccccc1)Nc1ccc2c(c1)OCCO2 | -1.29% | –
CCCc1nc2oc3c(=O)[nH]cnc3c2c2c1COC(C)(C)C2 | -1.12% | –
CCC(=O)Nc1ccc(C(=O)NNC(=O)c2ccc(Cl)cc2)cc1 | -2.77% | –
OC(c1nc2ccccc2[nH]1)C(O)C(O)C(O)c1nc2ccccc2[nH]1 (stereo not given) | 11.6% | –
Cc1cc(Cl)ccc1OCc1nc(-c2ccncc2)no1 | – | 2.82 µM (active)
C/C(CC(=O)Nc1ccc(N(C)C)cc1)=N\NC(=O)c1ccccc1F | -1.52% | –
Cc1noc(C)c1CCC(=O)N1CCCC(CO)(Cc2ccccc2)C1 (stereo not given) | – | 3.55 µM (active)
O=C(Nc1cccc(NC(=O)c2cccc(F)c2)c1)c1ccccc1 | -7.19% | –
COC(=O)CSc1nc(C)c2ccc(OC)cc2n1 | 0.128% | –
CC1CCN(C(=O)COC(=O)c2cc(=O)[nH]c3ccccc23)CC1 | – | 2.51 µM (active)
Cc1ccc2cc3cc(C(=O)N4CCCCCC4)oc3nc2c1 | – | 0.631 µM (active)
CCc1nc(Nc2ccc(NC(C)=O)cc2)c2oc3ccccc3c2n1 | 11.8% | –
COc1ccc(C(=O)O/N=C(\N)c2ccccn2)cc1[N+](=O)[O-] | – | 4.47 µM (active)
O=C(Nc1cc(Cl)ccc1N1CCOCC1)c1ccc(N2CCCC2=O)cc1 | 0.25% | –
CC1CCCC(C)N1C(=O)CSc1nnnn1C1CCCC1 (stereo not given) | 22.7% | –
c1c2c(cc3sc(N4CCCCC4)nc13)OCCO2 | – | 0.355 µM (active)
CCOc1cc(CNCc2ccccn2)ccc1OCC(=O)NC(C)(C)C | -0.141% | –
CCOC(=O)CSc1nnc(-c2ccc([N+](=O)[O-])cc2)o1 | -5.1% | –

SMILES | activation, negative = inhibition | Potency
O=C(Nc1ccc2oc(-c3ccccc3F)nc2c1)c1ccco1 | – | 1 µM (active)
O=C(COC(=O)c1ccc2ncsc2c1)Nc1ccc(Cl)cc1 | 1.26% | –
Cc1ccc2nc(SCC(=O)NC3CCCC3)[nH]c2c1 | -4.55% | –
O=c1oc2ccccc2cc1-c1csc(Nc2ccc(O)cc2)n1 | 24.9% | –
O=c1oc2ccc(C#CC3(O)CCCCC3)cc2cc1-n1cc(-c2ccsc2)nn1 | -3.91% | –
CC(NC(=O)c1ccc(S(=O)(=O)Nc2ccccc2)cc1)c1ccc(S(N)(=O)=O)cc1 (stereo not given) | 4.87% | –
COc1ccc(C2Nc3ccccc3C(=O)N2c2ccc(F)cc2)cc1Cn1nnc2ccccc21 (stereo not given) | 16.4% | –
O=C(NCCc1ccccc1)c1ccc2c(c1)N(Cc1ccccc1)CCS2 | -2.68% | –
O=C(CCN1c2ccccc2Sc2ccccc21)Nc1ccccc1 | -4% | –
Cc1ccc(-c2csc(NC3OC(=O)c4ccccc43)n2)cc1 (stereo not given) | -3.39% | –
O=C(N/N=C/C=C/c1ccco1)c1cccs1 | – | 4.47 µM (active)
Cc1ccc(S(=O)(=O)NCCNC(C)c2ccc(Br)cc2)cc1 (stereo not given) | -8.2% | –
O=C(Nc1ccn(Cc2ccccc2)n1)c1cccc(F)c1 | – | 1.41 µM (active)
CN(Cc1ccc(F)cc1)C(=O)COc1ccc2ccccc2c1 | 0.291% | –
CC(C)c1nc2cc(C(=O)NC(C)c3cnn(C)c3)ccc2o1 (stereo not given) | 13.4% | –
CN(CC(=O)Nc1ccc(Cl)cc1)C(=O)c1ccc(COc2ccccc2)cc1 | -6.62% | –
COc1ccccc1C(=O)Nc1ccc(OCC(=O)N2CCCCC2)cc1 | -4.82% | –
O=C(N/N=C/c1ccc([N+](=O)[O-])cc1)C(=O)N1CCCC1 | -0.644% | –
Cn1c(SCC(=O)Nc2ccc(N3CCOCC3)cc2)nnc1C(F)(F)F | 1.61% | –
COc1ccc(-c2[nH]nc(-c3ccccc3)c2-c2nc3ccccc3[nH]2)cc1 | -2.29% | –
O=C1C2C3C=CC(C3)C2C(=O)N1c1ccc(-c2nc3ccccc3c(=O)o2)cc1 (stereo not given) | 3.04% | –
COc1ccc(C(=O)NC(=S)Nc2ccc(Cl)cn2)cc1OC | -0.572% | –
